# Assay results from PubChem BioAssay (NCI).
# About 83,000 compounds went through this panel and 20% of them were active in at least one assay; those are over-represented in the sample as a whole.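 Single-dose data. Exposure time 48 hours. Values below 10 considered active.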 Values without a mark were called inactive. Active and inactive are the calls of the source.
# How the values were obtained:
# Assay in all cases: NCI-60 one-dose screen, 48 h (100 = growth as untreated, 0 = no growth, -100 = all killed)
# Details in all cases: 10 µM unless noted
# HCT-15 colon = tested on: HCT-15 colon
# HT29 colon = tested on: HT29 colon
# SNB-75 CNS = tested on: SNB-75 CNS
# U251 CNS = tested on: U251 CNS
# PC-3 prostate = tested on: PC-3 prostate
# SK-MEL-5 melanoma = tested on: SK-MEL-5 melanoma
# UACC-62 melanoma = tested on: UACC-62 melanoma
# SK-MEL-28 melanoma = tested on: SK-MEL-28 melanoma
# SK-MEL-2 melanoma = tested on: SK-MEL-2 melanoma
# EKVX NSCLC = tested on: EKVX NSCLC
# SN12C renal = tested on: SN12C renal
# UO-31 renal = tested on: UO-31 renal
# TK-10 renal = tested on: TK-10 renal
# ACHN renal = tested on: ACHN renal
# CAKI-1 renal = tested on: CAKI-1 renal
# A498 renal = tested on: A498 renal
# CCRF-CEM leukemia = tested on: CCRF-CEM leukemia
# MOLT-4 leukemia = tested on: MOLT-4 leukemia
# LOX IMVI melanoma = tested on: LOX IMVI melanoma
# SNB-19 CNS = tested on: SNB-19 CNS
SMILES,growth (HCT-15 colon),growth (HT29 colon),growth (SNB-75 CNS),growth (U251 CNS),growth (PC-3 prostate),growth (SK-MEL-5 melanoma),growth (UACC-62 melanoma),growth (SK-MEL-28 melanoma),growth (SK-MEL-2 melanoma),growth (EKVX NSCLC),growth (SN12C renal),growth (UO-31 renal),growth (TK-10 renal),growth (ACHN renal),growth (CAKI-1 renal),growth (A498 renal),growth (CCRF-CEM leukemia),growth (MOLT-4 leukemia),growth (LOX IMVI melanoma),growth (SNB-19 CNS) [%]
Cc1cc2nc3c4cc(O)ccc4n(CCN(C)C)c3nc2cc1C,-29.3% (active),1.97% (active),-5.77% (active),3.44% (active),6.53% (active),-27.4% (active),-49.5% (active),-8.23% (active),-42.9% (active),2.33% (active),3.51% (active),-37.5% (active),5.14% (active),-33.7% (active),-39% (active),9.28% (active),9.31% (active),1.9% (active),,
O=C(c1ccccc1)C(CN1CCOCC1)c1ccccc1 (stereo not drawn),1.74% (active),-67% (active),51.8%,19.3%,48.7%,44.5%,22.4%,68.6%,-8.58% (active),,28.1%,11.2%,9.68% (active),6.83% (active),,93%,4.53% (active),19.2%,-34.7% (active),
OCC1OC(n2cnc3c(Cl)ncnc32)CC1O (stereo not drawn),95.6%,107%,102%,99.2%,88.9%,106%,101%,110%,108%,113%,96.5%,76.9%,106%,95.6%,94.1%,106%,98.2%,91.9%,,
C=COCCCCCCCCCCCCCCCCCC,114%,102%,122%,106%,84.5%,112%,88.6%,104%,111%,118%,88.4%,124%,101%,108%,99.7%,92.7%,91.5%,,,
C=C1C(=O)O[C@H]2[C@H]1CC/C(Cn1cc(-c3ccc(F)cc3)nn1)=C\CC[C@@]1(C)O[C@@H]21,-78.8% (active),-84.8% (active),85.5%,20.7%,28.5%,,,,14.9%,68.4%,-13.6% (active),-80.8% (active),-92.9% (active),-19.7% (active),-12.9% (active),27.4%,-36.6% (active),-25.4% (active),-89.3% (active),66.8
Cn1cc(-c2csc(-c3cn(CCCN4CCCCC4)c4ccc(F)cc34)n2)c2cccnc21,77.5%,75.2%,77.2%,85.2%,71.5%,-27.7% (active),,-78.9% (active),93.5%,77.3%,83.9%,78.2%,99.7%,83.7%,,73.4%,-29.9% (active),,85.4%,
N=C(N)N=Nc1ccc(O)cc1,45.9% [100 µM],31.9% [100 µM],56.3% [100 µM],40.5% [100 µM],38.1% [100 µM],85.9% [100 µM],86.6% [100 µM],104% [100 µM],105% [100 µM],96% [100 µM],104% [100 µM],81.9% [100 µM],124% [100 µM],20.8% [100 µM],53.4% [100 µM],126% [100 µM],91.2% [100 µM],88.4% [100 µM],,
CCc1cccc(CC)c1NC(=O)c1sc2nc3c(cc2c1N)CCCC3,55%,77.4%,54.2%,73.4%,63%,,,,56.3%,88.9%,83.5%,57.7%,90.5%,71.8%,64.6%,40.2%,60.7%,61.9%,75.2%,71.3
